Laboratory results as given in PubChem BioAssay AID1159580 (chemical genetic matrix, 2015).
Where “and” joins values, the source holds several entries; their conditions need not be identical. Equal entries are not always repeated. Screen size: about 5,500 compounds; about 2,000 (36%) were called active. Roughly 18% stayed inconclusive and do not appear here. Cut-off read from the data, not from the text of the source: active = normalized growth mostly below about 0.91 (no sharp cut-off); inconclusive = no clear call, values can overlap the other calls; inactive = mostly above about 0.92. This is one part of the list.

Experiment: chemical genetic growth profiling, strain panel (AID 1159580);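 note: tested at 20 µM; growth read once vehicle control cultures reached saturation at 30 °C; 1 = growth at the plate median or of vehicle wells; lower values mean less growth of the strain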
Conditions: S. cerevisiae deletion strains, growth OD
[1] = locus YHR030C, strain SLT2, stronger effect = lower value
[2] = locus YHR079C, strain IRE1, stronger effect = lower value
[3] = locus YJL095W, strain BCK1, stronger effect = lower value
[4] = locus YJR066W, strain TOR1, stronger effect = lower value
[5] = locus YLR113W, strain HOG1, stronger effect = lower value
[6] = locus YNL183C, strain NPR1, stronger effect = lower value
[7] = locus YOR231W, strain MKK1, stronger effect = lower value
[8] = locus YPL256C, strain CLN2, stronger effect = lower value

Measured: normalized growth

C=C1CC[C@H](O)C/C1=C/C=C1\CCC[C@]2(C)C([C@H](C)/C=C/[C@H](C)C(C)C)CC[C@@H]12 (stereo partly drawn)
inactive: locus YAL013W, strain DEP1, stronger effect = lower value 0.977 | locus YAL021C, strain ccr4, stronger effect = lower value 1.05 | locus YAL026C, strain drs2, stronger effect = lower value 1 | locus YAL030W, strain snc1, stronger effect = lower value 1.02 | locus YBL061C, strain skt5, stronger effect = lower value 1.02 | locus YBR009C, strain hhf1, stronger effect = lower value 0.991 | locus YBR021W, strain FUR4, stronger effect = lower value 1.04 | locus YBR023C, strain chs3, stronger effect = lower value 0.998 | locus YBR171W, strain sec66, stronger effect = lower value 1.01 | locus YBR229C, strain ROT2, stronger effect = lower value 0.944 | locus YBR231C, strain swc5, stronger effect = lower value 0.995 | locus YBR279W, strain paf1, stronger effect = lower value 1.01 | locus YCL011C, strain gbp2, stronger effect = lower value 1.02 | locus YCL016C, strain dcc1, stronger effect = lower value 0.995 | locus YCL029C, strain bik1, stronger effect = lower value 0.968 | locus YCL069W, strain vba3, stronger effect = lower value 1.01 | locus YCR088W, strain abp1, stronger effect = lower value 1.03 | locus YDL005C, strain med2, stronger effect = lower value 1 | locus YDL035C, strain GPR1, stronger effect = lower value 0.929 | locus YDL040C, strain nat1, stronger effect = lower value 1.02 | locus YDL074C, strain BRE1, stronger effect = lower value 0.961 | locus YDL101C, strain DUN1, stronger effect = lower value 0.976 | locus YDL185W, strain tfp1, stronger effect = lower value 0.981 | locus YDL192W, strain arf1, stronger effect = lower value 0.976 | locus YDR001C, strain nth1, stronger effect = lower value 1.03 | locus YDR069C, strain doa4, stronger effect = lower value 1.03 | locus YDR101C, strain arx1, stronger effect = lower value 0.948 | locus YDR137W, strain rgp1, stronger effect = lower value 0.939 | locus YDR150W, strain NUM1, stronger effect = lower value 0.977 | locus YDR159W, strain sac3, stronger effect = lower value 1.02 | locus YDR162C, strain NBP2, stronger effect = lower value 0.863 | locus YDR195W, strain ref2 1.03 | locus YDR297W, strain sur2, stronger effect = lower value 1.01 | locus YDR318W, strain mcm21, stronger effect = lower value 0.98 | locus YDR334W, strain swr1, stronger effect = lower value 1.03 | locus YDR335W, strain msn5, stronger effect = lower value 1.03 | locus YDR388W, stronger effect = lower value 0.977 | locus YDR392W, strain spt3, stronger effect = lower value 0.911 | locus YDR502C, strain sam2, stronger effect = lower value 0.998 | locus YEL003W, strain gim4, stronger effect = lower value 1.03 | locus YEL037C, strain rad23, stronger effect = lower value 1.01 | locus YEL061C, strain CIN8 (second series), stronger effect = lower value 1.03 | locus YEL061C, strain CIN8, stronger effect = lower value 0.982 | locus YER015W, strain faa2, stronger effect = lower value 1.01 | locus YER016W, strain bim1, stronger effect = lower value 1.02 | locus YER110C, stronger effect = lower value 0.977 | locus YER111C, strain swi4, stronger effect = lower value 0.996 | locus YER155C, strain BEM2 (second series), stronger effect = lower value 1.06 | locus YER155C, strain BEM2, stronger effect = lower value 0.997 | locus YER167W, strain BCK2, stronger effect = lower value 0.999 | locus YFR010W, strain ubp6, stronger effect = lower value 1.02 | locus YGL078C, strain dbp3, stronger effect = lower value 0.972 | locus YGL086W, strain mad1, stronger effect = lower value 0.958 | locus YGL167C, strain pmr1, stronger effect = lower value 1.03 | locus YGL173C, strain kem1, stronger effect = lower value 1.04 | locus YGL227W, strain vid30, stronger effect = lower value 1.01 | locus YGL240W, strain doc1, stronger effect = lower value 1.03 | locus YGL248W, strain PDE1, stronger effect = lower value 0.978 | locus YGL253W, strain hxk2, stronger effect = lower value 0.989 | locus YGR078C, strain PAC10, stronger effect = lower value 0.974 | locus YGR135W, strain pre9, stronger effect = lower value 1.03 | locus YGR252W, strain gcn5, stronger effect = lower value 1.08 | locus YHR013C, strain ard1, stronger effect = lower value 1.07 | locus YHR027C, strain rpn1, stronger effect = lower value 1.03 | [1] 0.998 and 0.979 | locus YHR079C, strain IRE1 (second series), stronger effect = lower value 0.964 | [2] 0.997 | locus YHR094C, strain hxt1, stronger effect = lower value 0.978 | locus YHR129C, strain ARP1, stronger effect = lower value 0.988 | locus YHR142W, strain chs7, stronger effect = lower value 1 | locus YHR200W, strain rpn10, stronger effect = lower value 0.981 | locus YIL066C, strain RNR3, stronger effect = lower value 0.968 | locus YIL073C, strain SPO22, stronger effect = lower value 0.994 | locus YIL125W, strain kgd1, stronger effect = lower value 0.98 | locus YIR030C, strain dcg1, stronger effect = lower value 0.984 | locus YJL092W, strain hpr5, stronger effect = lower value 1.02 | locus YJL095W, strain BCK1 (second series), stronger effect = lower value 1.02 | [3] 0.959 and 1 | locus YJL115W, strain asf1, stronger effect = lower value 1.02 | locus YJL129C, strain trk1, stronger effect = lower value 1.02 | locus YJL134W, strain LCB3, stronger effect = lower value 0.982 | locus YJL154C, strain vps35, stronger effect = lower value 1.03 | locus YJL164C, strain tpk1, stronger effect = lower value 1.01 | locus YJL166W, strain qcr8, stronger effect = lower value 1 | locus YJL168C, strain set2, stronger effect = lower value 0.991 | locus YJL187C, strain SWE1 (second series), stronger effect = lower value 0.965 | locus YJR043C, strain POL32, stronger effect = lower value 0.956 | [4] 0.891 | locus YJR075W, strain HOC1, stronger effect = lower value 0.979 | locus YKL009W, strain mrt4, stronger effect = lower value 0.935 | locus YKL068W, stronger effect = lower value 0.994 | locus YKL085W, strain MDH1 (second series), stronger effect = lower value 0.993 | locus YKL085W, strain MDH1, stronger effect = lower value 0.993 | locus YKL160W, strain elf1, stronger effect = lower value 1.01 | locus YKR001C, strain vps1, stronger effect = lower value 0.949 | locus YKR026C, strain gcn3, stronger effect = lower value 1.02 | locus YKR091W, strain srl3, stronger effect = lower value 1.01 | locus YLL001W, strain dnm1, stronger effect = lower value 1.02 | locus YLL026W, stronger effect = lower value 1.01 | locus YLL041C, strain sdh2, stronger effect = lower value 1.03 | locus YLR027C, strain aat2, stronger effect = lower value 1.01 | locus YLR039C, strain RIC1, stronger effect = lower value 0.777 | locus YLR058C, strain SHM2, stronger effect = lower value 0.978 | locus YLR102C, strain apc9, stronger effect = lower value 0.991 | [5] 1.02 | locus YLR221C, strain rsa3, stronger effect = lower value 1.02 | locus YLR258W, strain gsy2, stronger effect = lower value 1.01 | locus YLR262C, strain YPT6 (second series), stronger effect = lower value 0.907 | locus YLR262C, strain YPT6, stronger effect = lower value 0.758 | locus YLR268W, strain sec22, stronger effect = lower value 0.937 | locus YLR320W, strain mms22, stronger effect = lower value 0.987 | locus YLR330W, strain CHS5, stronger effect = lower value 0.984 | locus YLR342W, strain FKS1 (second series), stronger effect = lower value 0.991 | locus YLR342W, strain FKS1, stronger effect = lower value 1.01 | locus YLR357W, strain rsc2, stronger effect = lower value 1.05 | locus YLR370C, strain arc18, stronger effect = lower value 1.04 | locus YLR371W, strain rom2, stronger effect = lower value 1.01 | locus YLR384C, strain iki3, stronger effect = lower value 1.02 | locus YLR418C, strain cdc73, stronger effect = lower value 0.985 | locus YML016C, strain PPZ1, stronger effect = lower value 0.984 | locus YML032C, strain rad52, stronger effect = lower value 0.979 | locus YML120C, strain ndi1, stronger effect = lower value 1.03 | locus YML124C, strain tub3, stronger effect = lower value 0.985 | locus YMR058W, strain fet3, stronger effect = lower value 1 | locus YMR078C, strain ctf18, stronger effect = lower value 0.984 | locus YMR125W, strain sto1, stronger effect = lower value 1.02 | locus YMR129W, stronger effect = lower value 1.02 | locus YMR205C, strain PFK2, stronger effect = lower value 1.02 | locus YMR223W, strain ubp8, stronger effect = lower value 1.01 | locus YMR231W, strain pep5, stronger effect = lower value 1 | locus YMR263W, strain SAP30, stronger effect = lower value 0.976 | locus YMR307W, strain GAS1, stronger effect = lower value 0.923 | locus YNL067W, strain RPL9B, stronger effect = lower value 0.982 | locus YNL071W, strain lat1, stronger effect = lower value 0.983 | [6] 0.98 | locus YNL209W, strain ssb2, stronger effect = lower value 1.01 | locus YNL233W, strain BNI4, stronger effect = lower value 0.993 | locus YNL248C, strain rpa49, stronger effect = lower value 1.02 | locus YNL250W, strain rad50, stronger effect = lower value 0.993 | locus YNL271C, strain bni1, stronger effect = lower value 0.967 | locus YNL298W, strain CLA4, stronger effect = lower value 0.969 | locus YNL307C, strain MCK1, stronger effect = lower value 0.989 | locus YNL322C, strain KRE1 (second series), stronger effect = lower value 1.03 | locus YNL322C, strain KRE1, stronger effect = lower value 0.999 | locus YNR049C, strain mso1, stronger effect = lower value 1.02 | locus YNR052C, strain pop2, stronger effect = lower value 0.981 | locus YOL006C, strain TOP1, stronger effect = lower value 0.967 | locus YOL012C, strain htz1 1.45 | locus YOL147C, strain pex11, stronger effect = lower value 0.993 | locus YOR001W, strain rrp6, stronger effect = lower value 1 | locus YOR061W, strain CKA2, stronger effect = lower value 0.953 | locus YOR069W, strain VPS5, stronger effect = lower value 0.98 | locus YOR070C, strain gyp1, stronger effect = lower value 1.01 | locus YOR080W, strain dia2, stronger effect = lower value 1.01 | locus YOR083W, strain WHI5, stronger effect = lower value 0.985 | locus YOR106W, strain vam3, stronger effect = lower value 1.04 | locus YOR136W, strain idh2, stronger effect = lower value 0.981 | locus YOR144C, strain elg1, stronger effect = lower value 0.989 | locus YOR184W, strain ser1, stronger effect = lower value 0.939 | [7] 1.02 | locus YOR265W, strain rbl2, stronger effect = lower value 1.01 | locus YOR270C, strain vph1, stronger effect = lower value 0.873 | locus YOR290C, strain snf2, stronger effect = lower value 1.02 | locus YOR316C, strain cot1, stronger effect = lower value 0.978 | locus YPL051W, strain arl3, stronger effect = lower value 1.01 | locus YPL055C, strain LGE1, stronger effect = lower value 1.01 | locus YPL078C, strain atp4, stronger effect = lower value 1.01 | locus YPL106C, strain sse1, stronger effect = lower value 1.09 | locus YPL240C, strain hsp82, stronger effect = lower value 1.01 | [8] 1.01 | locus YPR119W, strain clb2, stronger effect = lower value 0.982 | locus YPR141C, strain kar3, stronger effect = lower value 0.981 | locus YPR163C, strain tif3, stronger effect = lower value 0.992 | locus YPR167C, strain met16, stronger effect = lower value 0.985 | strain wtn01, stronger effect = lower value 0.981

C=C1CC[C@H](O)C/C1=C/C=C1\CCCC2(C)C1CCC2C(C)CCCC(C)C (stereo partly drawn)
active: [5] 0.843
inactive: [1] 0.874 | [2] 0.925 | [3] 0.893 | [4] 0.943 | [6] 0.915 | [7] 0.896 | [8] 0.846
